In PubChem BioAssay AID1159524 (National Center for Advancing Translational Sciences (NCATS), 2015):
The campaign covered roughly 410,000 compounds. About 5,100 (1.2%) were called active. Another 8% or so got no clear call; they are omitted. Shown is part of a subset that was picked to be rich in actives. A number with no mark means an inactive call. Calls follow the shape of the full dose curve; tested in HEK293T cells.

assay: High Throughput Screening for Foot and Mouth Disease Virus Antivirals; settings: FMDV antiviral cell-based qHTS; series mostly up to 57.9 µM; activity change, negative = inhibition: at the top concentration; also: read-out not given here; nearly all actives have a fitted effect of over 45% in size
% is scaled to controls: 0 for no effect and ±100 for the full control effect; potency is read from the fitted curve at half-maximal effect.

Compound	activity change, negative = inhibition	Potency
O=C(NCCCc1ccccc1)c1ccc2c(c1)sc1nc(-c3ccc(F)cc3)cn12	-2%	
CSc1ncnc2c1ncn2CC(=O)C1CCC2C3CCC4=CC(=O)CCC4(C)C3CCC12C (stereo unspecified)		11.2 µM (active)
COc1cc2c(cc1OC)CC1(CCCCC1)N=C2	1.73%	
CCCCC/C=C\C/C=C\C/C=C\C=C\[C@H](CCCC(=O)O)OO	-15.4% [at 0.463 µM]	
OC(COc1ccc(CN2CCSCC2)cc1)CN1CCCCC1 (stereo unspecified)	2.88%	
CCOc1cccc2sc(N3CCN(C(=O)C4CC4)CC3)nc12	-5.01%	
CC(N)(C(=O)O)c1ccc(-c2nn[nH]n2)cc1 (stereo unspecified)	-9.72%	
Cc1cc(=O)[nH]c(SCc2ccc(Cl)cc2)n1	2.53%	
CCN(CCCNC(=O)CSc1cc(=O)n(C)c2cc(Cl)ccc12)c1cccc(C)c1	-13.6%	
Cc1ccc(NC(=O)c2cnc(SCC(=O)NCC3CCCO3)n(C)c2=O)cc1 (stereo unspecified)		25.1 µM (active)
COc1ccc(-c2nc3ccccc3s2)cc1NC(=O)COc1ccccc1C	15.1%	
COc1ccc(-c2nn(C)c(=O)c3ccccc23)cc1NC(=O)COc1ccccc1		17.8 µM (active)
CCc1c2c(nc3ccc(O)cc13)-c1cc3c(c(=O)n1C2)COC(=O)[C@]3(O)CC	-11.9%	
CCc1nc(C)cn1S(=O)(=O)c1cc([N+](=O)[O-])ccc1Cl		20 µM (active)
Cc1c(C(=O)N2CCCC2)oc2c1-c1nn(CC(=O)NCc3ccc(OC(C)C)cc3)cc1CC2		28.2 µM (active)
Cc1ccc(OCCSc2nc3ccc(NC(=O)COc4ccc(C)cc4)cc3s2)cc1	-5.33%	
O=C(/C=C/c1cnc2ccccc2n1)NC1CCCCCC1	36.2%	
Cc1ccc2cc(CCNC(=O)c3c(-c4ccccc4Cl)noc3C)c(=O)[nH]c2c1	-12.7%	
CCN1C[C@]2(COC)C(O)C[C@H](OC)[C@@]34C5C[C@]6(O)C(OC)C(O)[C@](OC(C)=O)(C5C6OC(=O)c5ccccc5)C(C(OC)C23)C14 (stereo partly specified)	-3.96%	
COC1[C@H](OC(N)=O)C(O)[C@H](Oc2ccc3c(O)c(NC(=O)c4ccc(O)c(CC=C(C)C)c4)c(=O)oc3c2C)OC1(C)C (stereo partly specified)	23.6%	
COc1cn(CC(=O)Nc2cccc(C)c2C)c(CN2CCCCC2)cc1=O	-2.87%	
C[N+](C)(C)CCCCCNCC12CC3CC(CC(C3)C1)C2	-8.71%	
Fc1ccc2[nH]c3c(N4CCN(Cc5ccc6c(c5)OCO6)CC4)ncnc3c2c1		6.31 µM (active)
CC(=O)Nc1cccc(NC(=O)CSc2cn(CC(=O)N3CCCC3)c3ccccc23)c1	2.42%	
COc1ccc(NC(=O)CN(C)C(=O)c2ccc(NC3CC3)c([N+](=O)[O-])c2)cc1	-6.5%	
c1ccc(Nc2nc(N3CCOCC3)c3ccccc3n2)cc1		11.2 µM (active)

Compound	activity change, negative = inhibition	Potency
COc1cc(OC)c2c(c1Cl)OC1(C2=O)C(O)=CC(=O)CC1C (stereo unspecified)	-10%	
Cc1ccccc1CNC(=O)c1cccc(NC(=O)c2nsc3ccccc23)c1	11.9%	
O=C(CCN1Cc2ccccc2OC(c2ccccc2)C1)N[C@@H]1CS(=O)(=O)C[C@H]1O (stereo partly specified)	4.7%	
Cn1c(=O)c(-c2ccccc2)nc2cnc(N3CCNCC3)nc21	6.27%	
COc1ccc(CNC(=O)COC(=O)c2c(C)nn(-c3ccccc3)c2C)cc1OC		39.8 µM (active)
FC(F)(F)c1ccccc1-c1nc(-n2ccnc2)c2ccccc2n1	-7.33%	
CCOC(=O)c1c(-c2ccc(OC)cc2)oc2ccc(OCc3ccc(C(=O)OC)cc3)cc12	-24.4%	
COc1ccc2c(c1)CCc1c(C(=O)Nc3cc(C)ccc3O)noc1-2	21.7%	
O=C(CCl)Nc1ccc(Sc2ccc(NC(=O)CCl)cc2)cc1		7.94 µM (active)
C=CCOc1ccc(/C=C/C(=O)OC(C)C(=O)Nc2ccc(NC(C)=O)cc2)cc1 (stereo unspecified)	-10.8%	
COc1cc(OC)cc(C(=O)Nc2ccc3nc(Nc4cccc(C(F)(F)F)c4)cc(C)c3c2)c1	-14.2%	
COc1ccc(-c2cc(C(=O)NCc3cc(OC)c(OC)c(OC)c3)[nH]n2)cc1	-9.02%	
CCOc1ccc(CNC(=O)c2ccc3nc(CC)c(CC)nc3c2)cc1OC	-24.4%	
COc1cccc(CC(=O)Nc2nc(-c3ccc(OC)c(OC)c3)cs2)c1		35.5 µM (active)
COc1ccc(OCCCn2c(C3CC(=O)N(c4ccc(F)cc4)C3)nc3ccccc32)cc1 (stereo unspecified)	-10.8%	
COc1cc(C2c3c(oc4ccccc4c3=O)C(=O)N2c2nc(C)c(C)s2)ccc1O (stereo unspecified)	-11.5%	
CCC(=O)N1CCc2cc(CNS(=O)(=O)c3ccc(Br)s3)ccc21	3.48%	
CN(Cc1cn(Cc2ccc(C(F)(F)F)cc2)nn1)C1CN(Cc2cn(Cc3ccc(C(F)(F)F)cc3)nn2)S(=O)(=O)C1 (stereo unspecified)		17.8 µM (active)
COc1ccc(NC(=O)CCN2CCN(CCO)CC2)cc1	11.4%	
COc1cccc(CNS(=O)(=O)c2csc(C(N)=O)c2)c1	22%	
CCc1ccccc1OCCSc1nc(-c2cccs2)nc2cc(=O)[nH]n12	-15.2%	
C=C1O[C@@](CO)(n2cnc3c(N)ncnc32)[C@H](O)[C@@H]1O	3.35% [at 97.4 µM]	
COc1ccc(NC(=O)Nc2cccc(-c3noc(C)n3)c2)cc1	1.15%	
O=C1NC(=O)N(CCc2ccc(F)cc2)C(=O)/C1=C/C=C/c1ccccc1		10 µM (active)
CCCn1c(=N)n(CC(O)COc2ccccc2OC)c2ccccc21 (stereo unspecified)	-14.5%	
CN1/C(=C\C=C2\N=C(c3ccc(F)cc3)OC2=O)C(C)(C)c2ccccc21	-28.5%	

Compound	activity change, negative = inhibition	Potency
O=C(c1ccco1)N(Cc1nc2ccccc2c(=O)[nH]1)C1CCCC1	-1.37%	
COc1ccc(CCNC(=O)CCCCn2c(=O)c3ccccc3n(Cc3ccccc3)c2=O)cc1OC	0%	
COc1ccc(C)cc1N1C(=O)[C@@H]2C[C@H]1CN2Cc1cccc(OC)c1O	-3.08%	
COc1ccc(-n2c(=O)c(C)nc3cnc(N4CCOCC4)nc32)cc1	-8.77%	
N#CCCN(C(=O)COC(=O)c1ccc2c(c1)OCCO2)c1ccccc1	-0.86%	
Cc1n[nH]c(C)c1S(=O)(=O)N1CCCC(C(=O)NCC2COc3ccccc3O2)C1 (stereo unspecified)	-9.84%	
Cc1cc(C)n2nc(C(=O)Nc3cccc(S(=O)(=O)N4CCOCC4)c3)nc2n1	-6.23%	
O=c1c(-c2cc(F)cc(F)c2)nc2cnc(Oc3ccccc3)nc2n1C[C@H]1CCCO1	-2.22%	
O=S1(=O)CCC(NC(=S)SCc2ccccc2Br)C1 (stereo unspecified)		15.8 µM (active)
O=C(CSc1nc2c(c(=O)[nH]1)CN(Cc1ccc3c(c1)OCO3)CC2)Nc1cc(F)ccc1F	6.05%	
CCOC(=O)c1c(C)[nH]c(C)c1C(=O)COC(=O)/C=C/c1cccc([N+](=O)[O-])c1	-27.2%	
Cc1cccn2c(CNCC(C)Oc3cccnc3)c(C(=O)N3CCOCC3)nc12 (stereo unspecified)		4.47 µM (active)
COc1ccc(CS(=O)/C(Cl)=C(/Cl)C(=O)Nc2ccc(OC)nc2)cc1 (stereo unspecified)		5.62 µM (active)
OC[C@@H]1CN(Cc2cccs2)C[C@H](n2cnc3c(Nc4ccccc4)ncnc32)O1	4.4%	
COc1ccc(CCNC(=O)CCn2c(=O)c3ccccc3n(CC(=O)NCC3CCCO3)c2=O)cc1OC (stereo unspecified)	5.3%	
CN(Cc1ccco1)c1cc(-c2ccccc2C(F)(F)F)ncn1	15.7%	
COc1ccc(CCNC(=O)C(=O)NCC(c2ccco2)S(=O)(=O)c2cccs2)cc1OC (stereo unspecified)	0%	
COc1ccc(CCNC(=O)c2ccc3c(c2)sc2nc(-c4ccc(C)cc4)cn23)cc1OC	-8.99%	
COc1ccccc1CN(C)c1nnnn1-c1ccccc1	-2.75%	
COc1ccc(CCNc2ncnc3sc(C(=O)N4CCCC4)c(C)c23)cc1OC	-6.91%	
O=C(Nc1ccc(F)cc1)C1CCCN(S(=O)(=O)c2ccc(-n3cnnn3)cc2)C1 (stereo unspecified)	-27.8%	
Cc1[nH]c(=O)c(C(=O)/C=C/c2ccccc2)c2c1CCCC2		12.6 µM (active)
COc1ccccc1C(=O)OCC(=O)NCCNC(=O)COC(=O)c1ccccc1OC	-9.67%	
CCCCN(CC)CCCNC(=O)CS(=O)(=O)Cc1nc(-c2cccc(OC)c2)oc1C	-3.14%	
CCc1nc(-c2cc(S(=O)(=O)N3CCN(c4ccc(OC)cc4)CC3)ccc2OC)no1	2.16%	
Cc1ccccc1Cn1nc(C)c(NC(=O)c2cc(-c3ccc(F)cc3)on2)c1C	-21.6%	

Compound	activity change, negative = inhibition	Potency
Nc1nc2[nH]c(=O)c(=O)[nH]c2c(=O)[nH]1	7.3%	
CN1CCN(c2ncc3nc(-c4ccc(Cl)cc4)c(=O)n(-c4ccccc4)c3n2)CC1	0.45%	
CCN(CC)CCOC(=O)c1cc2cc(COC)ccc2o1	-7.56%	
CC(C)c1ccc(NC(=O)c2cc(S(=O)(=O)N3CCc4ccccc4C3)ccc2F)cc1	1.11%	
CCNc1ncc2ncc(=O)n(Cc3cccc(OC)c3)c2n1	-19.5%	
O=C(Nc1ccccc1)N1CCN(C2c3ccccc3-c3ccccc32)CC1	-14%	
Cn1cnc([N+](=O)[O-])c1Sc1n[nH]c(N)n1	-7.25%	
Fc1ccc2[nH]c3c(N4CCSCC4)ncnc3c2c1		3.16 µM (active)
COc1cc(C(=O)Nc2cc(C(F)(F)F)ccc2N2CCOCC2)ccc1O	-19.9%	
O=C1Oc2ccccc2C(=O)/C1=C/c1ccccc1O		28.2 µM (active)
Cc1ccc(-c2csc(NC3OC(=O)c4ccccc43)n2)cc1 (stereo unspecified)		20 µM (active)
O=C(Nc1ccc2nc(SCCOc3ccccc3Cl)sc2c1)c1ccco1	-20.6%	
CCS(=O)(=O)c1ncc(N(Cc2ccc(F)cc2)Cc2ccco2)c(C(=O)Nc2cc(C)ccc2C)n1	7.45%	
CCCC(=O)Nc1ccc(NC(=O)c2sc3ccccc3c2Cl)cc1	0%	
O=C(Nc1ccc(S(=O)(=O)N2CCOCC2)cc1)c1ccc2ncsc2c1	-22.9%	
COc1cccc(N2CCN(S(=O)(=O)c3ccc4c(c3)CCCN4C(C)=O)CC2)c1	-29.2%	
Cc1cccc(N2CCC(NCc3c(C(=O)N4CCCCC4)nc4c(C)cccn34)CC2)c1	-28.4%	
CC(=O)N1CCCc2cc(S(=O)(=O)N3CCC(C(=O)NC4CCCCC4)CC3)ccc21	-3.68%	
COc1cc(C)c(CN2CCc3nnc(C(C)NC(=O)c4cccnc4)n3CC2)cc1C (stereo unspecified)	-1.27%	
CC(C)CCn1c(=O)c2c(nc3n2CCCN3Cc2ccccc2)n(C)c1=O	-24.9%	
C[C@@H]1C[C@@H]2O[C@H]2/C=C\C=C\C(=O)Cc2c(Cl)c(O)cc(O)c2C(=O)O1		0.1 µM (active)
Cc1ccc(NC(=O)Nc2sc3nc4n(c(=O)c3c2C)CCC(C)CC4)c(Cl)c1 (stereo unspecified)	-23.1%	
CCC1(C2CCN(Cc3cccnc3)CC2)NC(=O)N(CC2COc3ccccc3O2)C1=O (stereo unspecified)	-16.1%	
